This is a sample that favours compounds with a hit; in the whole collection about 3.4% have one here.
sPLA2-III inh: Blocks human group III sPLA2 activity. Q9NZ20. QFRET BODIPY PC-A2 liposome hydrolysis, fluorescence. inhibition, % at 12.2 µM. hit rate 0.56% among 370,000;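 active = inhibition above mean plus 3 SD of compounds lying within the high and low control bounds, cut at about 19% in these data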
PLCb3 inh: PLC-beta3 (human) inhibition, primary screen; hit rate 0.18% among 370,000; Purified PLC-beta3, fluorogenic substrate, fluorescence; AID 720704; Q01970; inhibition, % at 12.2 µM
ADAM10 inh: inhibits human ADAM10; recombinant ADAM10, EDANS/DABCYL FRET peptide cleavage, 3 h; inhibition, % at 7 µM; hit rate 0.62% among 370,000; AID 720582;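 active = inhibition above a per-campaign cutoff equal to the mean of compounds falling between control-based bounds plus 3 SD, cut at about 20% in these data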
KLK7 zymogen act: proKLK7 (human) activation, primary screen; AID 652039; activation, % at 7 µM; purified proKLK7, EDANS-DABCYL substrate fluorescence; 100% is mature enzyme control, 0% vehicle; hit rate 0.9% among 370,000;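 active = activation above the mean of all tested compounds plus 3 SD, computed per campaign excluding outliers beyond control limits, cut at about 13% in these data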
Target sequence (P49862 whole entry, looked up): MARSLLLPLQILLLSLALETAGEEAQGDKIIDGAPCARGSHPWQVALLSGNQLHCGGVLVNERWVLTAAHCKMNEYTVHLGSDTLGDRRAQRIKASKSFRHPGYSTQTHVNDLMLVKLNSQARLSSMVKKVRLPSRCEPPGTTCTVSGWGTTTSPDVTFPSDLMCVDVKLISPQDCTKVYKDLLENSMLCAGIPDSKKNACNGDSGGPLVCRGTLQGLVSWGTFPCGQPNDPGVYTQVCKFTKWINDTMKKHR
PLC-gamma1 inh: inhibitors of human phospholipase C gamma1. P19174. purified PLC-gamma1, fluorogenic substrate, fluorescence. inhibition, % at 12.2 µM. hit rate 0.84% among 370,000. AID 720700; in the data active = inhibition above about 9.5%
ADAM17 inh: ADAM17 inhibition, QFRET primary screen | P78536 | recombinant ADAM17, EDANS/DABCYL FRET peptide cleavage | inhibition, % at 6.95 µM | hit rate 0.83% among 370,000 | AID 720648;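 active = inhibition above the mean of compounds lying between control limits plus 3 SD, set per campaign, cut at about 8.5% in these data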
PLCg1 ctr: counter-screen for PLC-beta3 inhibitors: inhibitors of human PLC-gamma1 | shares compounds with PLC-gamma1 inh | purified PLC-gamma1, fluorogenic substrate, fluorescence | inhibition, % at 12.3 µM | hit rate 3.1% among 3,300 | AID 743258; in the data active = inhibition above about 9.5%
PLCbeta3 conf: human PLC-beta3 inhibition, confirmation; inhibition, % at 12.3 µM; hit rate 1% among 3,300; purified PLC-beta3, fluorogenic substrate fluorescence; shares compounds with PLC-gamma1 inh
Each line names hits and unclear results; the compound was inactive in the other large screens (follow-up assays come after a bar, where shown). Rule as the data show it, unless noted: active = inhibition above about 11%; inactive = the rest.

O=C(CCS(=O)(=O)c1ccccc1F)Nc1ccc(N2CCN(Cc3ccccc3)CC2)cc1	PLC-gamma1 inh 10.5 | PLCg1 ctr inactive | PLCbeta3 conf inactive
O=Cc1c(-c2ccc(F)cc2)nc2ccccn12	PLC-gamma1 inh 10.8 | PLCg1 ctr inactive | PLCbeta3 conf inactive
Cc1cc(=O)oc2c(O)c(O)ccc12	none
COC(=O)C1CN(CC(C)C)CCS(=O)(=O)N1Cc1ccc(Cl)cc1 (configuration not stated)	none
CCN(Cc1ccccc1)C(=O)Cn1cc2c(n1)CCCC2	PLC-gamma1 inh 10 | PLCg1 ctr inactive | PLCbeta3 conf inactive
C(=NOCc1ccccc1)c1ccccn1	PLCb3 inh 12.5 | PLCg1 ctr inactive | PLCbeta3 conf inactive
COc1ccc(-c2nnc(SCC(=O)Nc3ccc(Oc4ccccc4)cc3)n2Cc2ccco2)cc1	none
Cc1ccccc1OCc1nc(-c2ccc(NC(=O)c3ccco3)cc2)no1	none
COc1ccc(CNC(=O)c2cc(S(=O)(=O)N3CCCCC3)ccc2Cl)cc1OC	PLCb3 inh 13 | PLCg1 ctr inactive | PLCbeta3 conf inactive
COc1ccc(Cn2ccc3ccc(-c4ccc5ccn(Cc6cccc(F)c6)c5c4)cc32)cc1	none
CC1CCCCC1NC(=O)c1cccc(NC2=NC3CS(=O)(=O)CC3S2)c1 (configuration not stated)	PLC-gamma1 inh 10.0 | PLCg1 ctr inactive | PLCbeta3 conf inactive
O=C(CC1SCCNC1=O)Nc1cc(Cl)cc(Cl)c1 (configuration not stated)	PLCb3 inh 12 | PLCg1 ctr inactive | PLCbeta3 conf inactive
COc1cc(/C=N/NC(=O)c2cc(-c3cccs3)nc3ccccc23)ccc1O	none
COC(=O)c1cc(NC(=O)CC2SCCNC2=O)cc(C(=O)OC)c1 (configuration not stated)	none
CC(=O)c1c(C)[nH]c(C(=O)OCC(=O)NCCc2ccc(Cl)cc2)c1C	PLC-gamma1 inh 11 | PLCg1 ctr inactive | PLCbeta3 conf inactive
O=C(Nn1cnnc1)C1Cc2ccccc2CN1S(=O)(=O)c1ccc(F)cc1 (configuration not stated)	PLC-gamma1 inh 10 | PLCg1 ctr inactive | PLCbeta3 conf inactive
O=C(N[C@@H]1C[C@@H]2O[C@@H](CO)CC[C@@H]2O[C@@H]1CCc1ccc(-c2ccccc2)cc1)c1cnccn1	none
CCOC(=O)c1c(C)[nH]c(C)c1C(=O)CSc1nc2ccccc2c(=O)n1-c1ccccc1C	none
COC(=O)[C@]12C[C@H](CC(=O)NCc3cccs3)C(=O)N(Cc3ccccc3)C1=C[C@H](COCc1ccccc1)O[C@@H]2C	none
CCNC(=S)NCCN1CCOCC1	PLCb3 inh 12.1 | PLCg1 ctr inactive | PLCbeta3 conf inactive
Cc1cccc(-n2ncc3c(N)ncnc32)c1	PLCb3 inh 12.4, PLC-gamma1 inh 10.3 | PLCg1 ctr inactive | PLCbeta3 conf inactive
COc1ccccc1NC(=S)OCCN1CCCC12CCC(c1ccccc1)CC2 (configuration not stated)	none (no result: KLK7 zymogen act)
C[C@@H]1CCCN1c1cccc2c1S(=O)(=O)N1CC[C@H](C1)O2	none
Cc1cccc(NC(=O)Cc2ccc(NC3=NC4CS(=O)(=O)CC4S3)cc2)c1 (configuration not stated)	PLC-gamma1 inh 9.7 | PLCg1 ctr inactive | PLCbeta3 conf inactive
Cc1ccc(/C=N/n2c(-c3ccco3)n[nH]c2=S)s1	PLC-gamma1 inh 11 | PLCg1 ctr inactive | PLCbeta3 conf inactive
O=C(Nc1ccc(Cl)c(Cl)c1)c1cccc2c1-c1ccccc1C2=O	none
COC(=O)c1ccccc1NN=Nc1ccccc1[N+](=O)[O-]	PLCb3 inh 13 | PLCg1 ctr inactive | PLCbeta3 conf inactive
O=C(NNC(=O)C1CCN(S(=O)(=O)c2ccccc2)CC1)c1ccccc1O	none
Cc1cc(C)c2c(=O)n(CC(=O)Nc3ccc(Cl)cc3)sc2n1	none
COC(=O)C(C)(C)c1cccnc1C#N	PLC-gamma1 inh 76 | PLCg1 ctr 77 | PLCbeta3 conf inactive
OCCC1CN(Cc2cccc3nonc23)CCN1Cc1ccsc1 (configuration not stated)	PLC-gamma1 inh 10 | PLCg1 ctr inactive | PLCbeta3 conf inactive
COc1cccc(C(=O)NC2CC3CCCC(C2)N3CC(=O)Nc2ccccc2)c1 (configuration not stated)	none
O=C(NCCCN1CCOCC1)C(=O)NCc1ccccc1	none
CCN(CC)C1CCN(C(=O)c2cc(COc3ccccc3SC)on2)C1 (configuration not stated)	PLC-gamma1 inh 10 | PLCg1 ctr inactive | PLCbeta3 conf inactive
CCC(Cc1ccccc1)NC(=O)C1CCN(S(=O)(=O)c2ccc3c(c2)CC(C)N3C(C)=O)CC1 (configuration not stated)	PLC-gamma1 inh 12 | PLCg1 ctr inactive | PLCbeta3 conf inactive
CCCCCCCCN1C(=O)[C@@H](CC(=O)N2CCC(c3ccccc3)CC2)C[C@@]2(C(=O)OC)C1=C[C@H](C(C)C)O[C@@H]2C1CC1	none
O=c1c2ccc(Cl)cc2[nH]c(=S)n1CCCN1CCOCC1	PLCb3 inh 12 | PLCg1 ctr inactive | PLCbeta3 conf inactive
CCC(C)Nc1nc2c(c(=O)[nH]c(=O)n2C)n1CCCc1ccccc1 (configuration not stated)	PLC-gamma1 inh 10 | PLCg1 ctr inactive | PLCbeta3 conf inactive
NC(=O)CC(NC(=O)Cc1cccc2ccccc12)c1ccc(NC2CCC2)c([N+](=O)[O-])c1 (configuration not stated)	PLC-gamma1 inh 10.1 | PLCg1 ctr inactive | PLCbeta3 conf inactive
CC(C)[C@H](N)C(=O)N[C@@H](Cc1ccccc1)C(=O)N1CCC2CCN(S(=O)(=O)c3ccccc3)CC21 (some centres not stated)	none
O=C(OCc1ccccc1)N1CCC2CC1c1ccc(N3CCN(Cc4ccccc4)CC3)cc12 (configuration not stated)	PLCb3 inh 14 | PLCg1 ctr inactive | PLCbeta3 conf inactive
Cc1ccc(S(=O)(=O)N/N=C/c2c(F)cccc2Cl)cc1	PLC-gamma1 inh 11 | PLCg1 ctr inactive | PLCbeta3 conf inactive
CC(=O)Nc1ccc(S(=O)(=O)NCCNS(=O)(=O)c2ccc(NC(C)=O)cc2)cc1	none
O=C(c1ccc(F)cc1F)N1CCC(Oc2cccnc2)CC1	none
COc1cccc(C(c2c(C)[nH]n(-c3ccccc3)c2=O)c2c(C)[nH]n(-c3ccccc3)c2=O)c1O	PLC-gamma1 inh 25 | PLCg1 ctr inactive | PLCbeta3 conf inactive
CCOC(=O)c1c(C)nc2sc3c(=O)n(-c4ccc(C(C)=O)cc4)cnc3c2c1-c1ccc(OC)cc1	none
